Assay [1] addresses Death-associated protein kinase 1 (Homo sapiens) (UniProt P53355). The following applies: at 1 µM.
The target in assay [2] is T1, Serine/threonine-protein kinase DCLK2 (Homo sapiens) (UniProt Q8N568).
T1 sequence (whole entry): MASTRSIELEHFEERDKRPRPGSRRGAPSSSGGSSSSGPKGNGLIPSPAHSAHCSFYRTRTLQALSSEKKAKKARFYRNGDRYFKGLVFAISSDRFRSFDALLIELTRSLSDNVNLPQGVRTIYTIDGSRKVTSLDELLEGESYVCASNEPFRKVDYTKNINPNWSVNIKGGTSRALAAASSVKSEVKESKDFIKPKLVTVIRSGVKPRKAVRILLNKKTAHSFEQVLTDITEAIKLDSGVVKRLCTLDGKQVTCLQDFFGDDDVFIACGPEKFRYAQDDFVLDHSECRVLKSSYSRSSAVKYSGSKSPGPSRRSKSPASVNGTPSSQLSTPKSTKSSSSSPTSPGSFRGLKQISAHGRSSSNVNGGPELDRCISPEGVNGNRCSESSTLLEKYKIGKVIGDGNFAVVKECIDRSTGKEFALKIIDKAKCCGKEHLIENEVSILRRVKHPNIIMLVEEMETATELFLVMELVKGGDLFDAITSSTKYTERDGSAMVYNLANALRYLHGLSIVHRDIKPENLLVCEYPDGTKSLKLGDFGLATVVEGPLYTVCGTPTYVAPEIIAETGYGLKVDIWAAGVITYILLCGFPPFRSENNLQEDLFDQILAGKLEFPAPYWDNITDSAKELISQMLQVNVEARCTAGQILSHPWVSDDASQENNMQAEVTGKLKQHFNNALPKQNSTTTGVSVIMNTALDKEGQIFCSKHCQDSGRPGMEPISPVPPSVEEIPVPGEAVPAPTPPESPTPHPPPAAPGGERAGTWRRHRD
The following applies: at 0.1 µM.

Assay [3] concerns the target T1, Serine/threonine-protein kinase DCLK2 (Homo sapiens). The following applies: at 1 µM.
The target of assay [4] is MAP kinase-activated protein kinase 2 (Homo sapiens) (UniProt P49137). The settings on record: at 0.1 µM.
Chain of MAP kinase-activated protein kinase 2 (Homo sapiens) (P49137 whole entry, looked up): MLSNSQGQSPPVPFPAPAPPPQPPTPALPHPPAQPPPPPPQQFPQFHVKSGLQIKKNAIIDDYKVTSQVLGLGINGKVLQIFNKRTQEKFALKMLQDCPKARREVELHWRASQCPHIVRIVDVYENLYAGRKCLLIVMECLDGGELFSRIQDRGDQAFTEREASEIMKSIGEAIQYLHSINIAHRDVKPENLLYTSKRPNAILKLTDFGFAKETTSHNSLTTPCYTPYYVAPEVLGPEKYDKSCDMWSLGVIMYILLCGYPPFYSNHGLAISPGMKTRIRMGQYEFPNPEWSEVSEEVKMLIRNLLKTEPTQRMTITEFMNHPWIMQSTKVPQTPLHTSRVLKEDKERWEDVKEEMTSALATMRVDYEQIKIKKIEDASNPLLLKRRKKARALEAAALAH
Assay [5] has the same target. The settings on record: at 1 µM.
Assay [6] deals with MAP kinase-activated protein kinase 3 (Homo sapiens) (UniProt Q16644). The following applies: at 0.1 µM.
Chain of MAP kinase-activated protein kinase 3 (Homo sapiens) (Q16644 whole entry, looked up): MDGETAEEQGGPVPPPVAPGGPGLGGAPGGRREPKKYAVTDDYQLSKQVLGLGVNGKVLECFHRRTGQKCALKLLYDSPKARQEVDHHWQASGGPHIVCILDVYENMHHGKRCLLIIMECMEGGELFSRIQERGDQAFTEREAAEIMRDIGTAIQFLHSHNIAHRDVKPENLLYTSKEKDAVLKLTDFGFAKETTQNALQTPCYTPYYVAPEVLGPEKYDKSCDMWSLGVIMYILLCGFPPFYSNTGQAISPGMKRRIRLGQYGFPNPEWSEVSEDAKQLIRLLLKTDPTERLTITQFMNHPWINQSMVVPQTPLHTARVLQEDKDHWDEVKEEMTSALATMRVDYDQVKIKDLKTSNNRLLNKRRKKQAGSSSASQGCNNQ
Assay [7] has the same target. The following applies: at 1 µM.
Assay [8] concerns the target Serine/threonine-protein kinase MARK1 (Homo sapiens) (UniProt Q9P0L2). The settings on record: at 0.1 µM.
Assay [9] has the same target. The settings on record: at 1 µM.
Assay [10] concerns the target MAP/microtubule affinity-regulating kinase 3 (Homo sapiens) (UniProt P27448). The following applies: at 0.1 µM.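 Note: mean percent inhibition of MARK3 kinase activity, measured within the GSK PKIS screening panel.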

Chain of Serine/threonine-protein kinase MARK1 (Homo sapiens) (Q9P0L2 whole entry, looked up): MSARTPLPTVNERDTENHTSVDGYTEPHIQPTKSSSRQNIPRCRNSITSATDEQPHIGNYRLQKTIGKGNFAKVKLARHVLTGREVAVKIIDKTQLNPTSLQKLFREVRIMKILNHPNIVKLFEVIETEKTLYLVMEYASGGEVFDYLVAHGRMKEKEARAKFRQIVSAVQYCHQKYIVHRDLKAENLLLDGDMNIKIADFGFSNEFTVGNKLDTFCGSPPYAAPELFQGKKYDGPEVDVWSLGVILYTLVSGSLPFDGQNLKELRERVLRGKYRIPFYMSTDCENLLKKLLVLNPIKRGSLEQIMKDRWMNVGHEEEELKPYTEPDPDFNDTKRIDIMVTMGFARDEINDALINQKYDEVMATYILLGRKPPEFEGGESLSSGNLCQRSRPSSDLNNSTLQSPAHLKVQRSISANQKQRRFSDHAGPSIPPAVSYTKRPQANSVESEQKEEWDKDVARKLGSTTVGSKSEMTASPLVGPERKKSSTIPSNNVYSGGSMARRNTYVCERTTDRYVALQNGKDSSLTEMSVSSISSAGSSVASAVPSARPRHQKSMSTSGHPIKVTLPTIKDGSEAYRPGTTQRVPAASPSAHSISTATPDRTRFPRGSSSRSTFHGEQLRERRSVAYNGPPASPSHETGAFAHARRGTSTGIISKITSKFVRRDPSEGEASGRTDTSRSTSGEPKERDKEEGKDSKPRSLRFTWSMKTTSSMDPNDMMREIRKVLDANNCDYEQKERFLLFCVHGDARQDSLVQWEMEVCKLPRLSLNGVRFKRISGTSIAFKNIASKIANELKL
Chain of Death-associated protein kinase 1 (Homo sapiens) (P53355 whole entry, looked up): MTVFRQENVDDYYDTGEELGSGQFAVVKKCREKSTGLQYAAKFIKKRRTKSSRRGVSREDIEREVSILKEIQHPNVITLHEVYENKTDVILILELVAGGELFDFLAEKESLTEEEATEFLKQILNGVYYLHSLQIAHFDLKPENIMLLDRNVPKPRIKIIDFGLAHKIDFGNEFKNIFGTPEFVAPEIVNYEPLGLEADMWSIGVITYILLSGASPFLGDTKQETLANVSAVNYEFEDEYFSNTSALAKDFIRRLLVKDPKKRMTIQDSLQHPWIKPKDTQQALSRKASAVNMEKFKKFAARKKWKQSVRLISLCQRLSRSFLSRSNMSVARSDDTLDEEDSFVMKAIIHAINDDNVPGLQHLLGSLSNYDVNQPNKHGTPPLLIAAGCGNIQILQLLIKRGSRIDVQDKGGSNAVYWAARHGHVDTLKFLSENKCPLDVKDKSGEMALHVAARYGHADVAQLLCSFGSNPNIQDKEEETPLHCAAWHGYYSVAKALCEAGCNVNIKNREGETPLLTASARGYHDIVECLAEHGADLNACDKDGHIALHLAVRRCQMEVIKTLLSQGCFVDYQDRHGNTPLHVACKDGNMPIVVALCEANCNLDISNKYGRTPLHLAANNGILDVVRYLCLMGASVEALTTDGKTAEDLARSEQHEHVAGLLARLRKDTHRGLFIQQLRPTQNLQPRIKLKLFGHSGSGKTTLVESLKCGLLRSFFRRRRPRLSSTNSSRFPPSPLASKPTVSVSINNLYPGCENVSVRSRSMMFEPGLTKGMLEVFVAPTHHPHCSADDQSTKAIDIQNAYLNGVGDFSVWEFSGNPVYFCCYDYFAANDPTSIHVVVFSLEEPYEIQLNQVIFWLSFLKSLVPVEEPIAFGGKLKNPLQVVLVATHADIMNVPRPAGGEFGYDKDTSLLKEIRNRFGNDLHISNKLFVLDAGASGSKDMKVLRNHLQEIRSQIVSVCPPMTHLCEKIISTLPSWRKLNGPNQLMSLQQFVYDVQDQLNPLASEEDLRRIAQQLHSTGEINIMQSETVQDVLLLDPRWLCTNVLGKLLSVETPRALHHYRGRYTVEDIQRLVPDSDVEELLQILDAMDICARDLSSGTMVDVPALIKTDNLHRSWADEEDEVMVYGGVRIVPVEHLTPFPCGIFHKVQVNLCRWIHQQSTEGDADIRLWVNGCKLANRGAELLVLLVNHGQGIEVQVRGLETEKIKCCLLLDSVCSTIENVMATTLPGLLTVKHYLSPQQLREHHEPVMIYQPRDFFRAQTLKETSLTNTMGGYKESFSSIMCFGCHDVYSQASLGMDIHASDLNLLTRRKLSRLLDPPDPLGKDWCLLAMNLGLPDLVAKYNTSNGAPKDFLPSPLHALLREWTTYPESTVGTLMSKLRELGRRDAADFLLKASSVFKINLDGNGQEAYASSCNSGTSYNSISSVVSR
Chain of MAP/microtubule affinity-regulating kinase 3 (Homo sapiens) (P27448 whole entry, looked up): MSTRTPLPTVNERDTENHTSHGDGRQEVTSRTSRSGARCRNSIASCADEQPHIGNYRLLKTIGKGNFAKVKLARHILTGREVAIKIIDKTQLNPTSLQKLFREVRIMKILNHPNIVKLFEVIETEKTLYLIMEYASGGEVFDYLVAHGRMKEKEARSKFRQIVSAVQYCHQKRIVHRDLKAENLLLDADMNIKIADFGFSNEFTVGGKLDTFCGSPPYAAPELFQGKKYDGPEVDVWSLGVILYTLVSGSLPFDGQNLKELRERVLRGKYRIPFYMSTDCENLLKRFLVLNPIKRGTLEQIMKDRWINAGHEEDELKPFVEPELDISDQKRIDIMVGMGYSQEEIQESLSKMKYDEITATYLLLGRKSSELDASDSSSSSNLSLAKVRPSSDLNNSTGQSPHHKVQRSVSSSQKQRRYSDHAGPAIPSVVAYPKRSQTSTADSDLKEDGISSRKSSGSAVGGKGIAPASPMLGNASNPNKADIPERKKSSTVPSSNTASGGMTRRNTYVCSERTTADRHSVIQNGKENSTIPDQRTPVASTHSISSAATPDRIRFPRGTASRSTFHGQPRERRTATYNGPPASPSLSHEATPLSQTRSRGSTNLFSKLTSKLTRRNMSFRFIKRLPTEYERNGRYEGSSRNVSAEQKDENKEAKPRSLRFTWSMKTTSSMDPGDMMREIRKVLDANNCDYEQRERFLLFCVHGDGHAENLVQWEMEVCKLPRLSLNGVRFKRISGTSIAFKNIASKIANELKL

As for `O=C1Nc2ccccc2/C1=C1\CCc2cc(O)ccc21`, the inhibition in assay [1] is -2.93%; in assay [2], 2.55%; in assay [3], 0.84%; in assay [4], -0.94%; in [5] it was -0.15%; in assay [6], -1.04%. The inhibition in assay [7] was -1.15%; in assay [8], 8.64%; in [9], 33.8%; in assay [10] it was 7.19%.
Consider `COc1c(C(N)=O)cc(-c2ccc(Cl)cc2)cc1-c1ccc(S(N)(=O)=O)cc1`, for which the inhibition in [1] is 0.56%; in assay [2] it was -5.08%; in assay [3], 2.52%; in assay [4], 2.42%; in assay [5] it was 3.46%; in assay [6] it was 5.57%. Moreover, the inhibition in assay [7] is 8.63%; in [8], 0.41%; in assay [9], 1.61%; in assay [10] it was -0.24%.
On to `Cc1cc(O)cc(C)c1/C=C/c1cncc(C(=O)OC(C)(C)C)c1`, for which the inhibition in assay [1] was 1.3%; in assay [2] it was 4.19%; in [3], 6.15%; in assay [4] it was 1.72%; in assay [5] it was 1%; in assay [6] it was 1.97%. The inhibition in assay [7] was determined as 2.47%; in [8], 2.3%; in assay [9], 2.93%; in assay [10], 2.5%.
For the molecule `CS(=O)(=O)CCNCc1ccc(-c2ccc3ncnc(Nc4ccc(OCc5ccccc5)cc4)c3c2)o1`, the inhibition in [1] was found to be 1.36%; in assay [2], 1.31%; in [3], 1.03%; in [4] it was 1.2%; in [5], 0.72%; in assay [6], 3.13%. For the same molecule, the inhibition turned out to be 2.48% in [7], 3.03% in assay [8], 2.05% in [9] and 0.62% in assay [10].
For `N#Cc1cccc(Nc2ncc(-c3ccccc3)o2)c1`, the inhibition in assay [1] is 2.82%; in [2] it was -0.77%; in assay [3], 0.28%; in [4], 0.9%; in assay [5], 1.11%; in [6] it was -0.02%. Moreover, the inhibition in assay [7] was 2.79%; in assay [8] it was 1.98%; in assay [9], 5.43%; in assay [10], -0.93%.
Regarding `CN(c1ccc(NC(=O)NCCN2CCOCC2)cc1)c1ccnc(Nc2ccc(CS(C)(=O)=O)cc2)n1`, the inhibition was determined as 4.97% in [1]; 0.85% in [2]; 0.61% in assay [3]; 1.97% in assay [4]; 2.7% in assay [5]; 2.92% in assay [6]. Besides, the inhibition in assay [7] stood at 3.83%; in assay [8], 2.9%; in [9], 7.21%; in assay [10], 2.81%.
In the case of `O=C(O[C@H]1CN[C@H](C#Cc2cc3ncnc(Nc4ccc5c(ccn5Cc5cc(F)ccc5F)c4)c3s2)C1)N1CCOCC1`, the inhibition was -3.4% in [1]; 1.07% in assay [2]; -1.18% in assay [3]; -0.3% in assay [4]; -1.2% in [5]; -1.09% in [6]. Moreover, the inhibition in assay [7] was -1.03%; in assay [8], 4.09%; in assay [9], 3.3%; in assay [10], 1.37%.
In the case of `COc1ccc2ncn(-c3cc(O[C@H](C)c4ccccc4C(F)(F)F)c(C(N)=O)s3)c2c1`, the inhibition was -2.31% in [1]; -0.78% in [2]; -1.64% in [3]; -0.39% in assay [4]; -0.49% in [5]; -0.9% in assay [6]. The inhibition is -0.93% in assay [7], 0.76% in assay [8], 5.8% in assay [9] and -0.92% in assay [10].
Turning to `N#Cc1ccc2c(-c3ccnc(NC4CC4)n3)c(-c3ccc(F)cc3)nn2c1`, the inhibition in [1] is 0.06%; in assay [2], -0.01%; in assay [3], 1.17%; in assay [4], 0.5%; in [5], -0.23%; in [6], 32.7%. Also, the inhibition in assay [7] was determined as 35.1%; in [8] it was 0.42%; in assay [9] it was 1.08%; in assay [10], 2.94%.
With `COc1cc(N2CCN(C(C)C)CC2)ccc1Nc1nc(Nc2cccc3ncccc23)c2cc[nH]c2n1`, the inhibition is -1.59% in [1]; -1.36% in assay [2]; -0.27% in assay [3]; -0.17% in assay [4]; -0.87% in [5]; -0.09% in assay [6]. Further, the inhibition in assay [7] turned out to be 0.19%; in assay [8] it was 0.48%; in assay [9] it was 2.18%; in [10] it was 0.2%.
In the case of `c1cnn2ncc(-c3ccnc(NCCCN4CCOCC4)n3)c2c1`, the inhibition in [1] was -0.07%; in [2] it was 1.46%; in assay [3] it was 1.43%; in [4], 1.81%; in [5] it was 2.19%; in assay [6] it was 4.59%. The inhibition in assay [7] was 4.86%; in assay [8], 1.78%; in assay [9], 5.05%; in assay [10] it was 2.58%.
As for `Cc1ccc(-c2cc3c(NC(=O)C4CC4)ncnc3o2)cc1`, the inhibition in assay [1] amounted to 4.66%; in assay [2], 1.46%; in assay [3] it was 0.28%; in assay [4], 1.78%; in assay [5] it was 1.3%; in assay [6], 2.67%. Also, the inhibition is 2.29% in assay [7], 5.62% in [8], 5.21% in assay [9] and 3.78% in assay [10].
As for `Fc1cccc(COc2ccc(Nc3ncncc3C#Cc3ccccc3)cc2Cl)c1`, the inhibition in assay [1] is 5.6%; in assay [2], 1.92%; in [3] it was -0.09%; in assay [4] it was 2.63%; in [5], 2.47%; in assay [6] it was 4.72%. Moreover, the inhibition in [7] was 6.08%; in assay [8] it was 4.09%; in assay [9], 5.61%; in assay [10], 4.58%.
On to `CCN1CCC(C(=O)Nc2n[nH]c3nnc(-c4cccc(F)c4F)cc23)CC1`, for which the inhibition in assay [1] is -1.64%; in assay [2], -0.76%; in assay [3], -0.98%; in [4], -0.95%; in assay [5] it was -0.88%; in assay [6] it was -0.17%. Moreover, the inhibition in assay [7] is -1.03%; in assay [8], 0.92%; in assay [9] it was 2.69%; in assay [10] it was -0.37%.
`CS(=O)(=O)Nc1ccc(-c2cc(-c3ccccc3)cc(C(N)=O)c2N)cc1`: the inhibition was 1.38% in [1]; -0.48% in assay [2]; 1.02% in assay [3]; 1.59% in assay [4]; 1.42% in [5]; 0.37% in assay [6]. The inhibition in assay [7] is 2.22%; in assay [8], 0.39%; in assay [9], 1.47%; in [10] it was -0.54%.
In the case of `CC1=C(C(=O)Nc2ccc3[nH]nc(C)c3c2)C(c2ccc(C(F)(F)F)cc2)CC(=O)N1` (stereo not given), the inhibition came to 4.3% in [1]; 1.35% in assay [2]; 0.55% in [3]; 1.67% in assay [4]; 0.92% in assay [5]; 0.91% in assay [6]. In addition, the inhibition was 3.08% in assay [7], 1.38% in assay [8], 3.89% in assay [9] and -1.82% in assay [10].

The inhibition is the drop in the measured response relative to a control, in per cent.

Values taken from ChEMBL document CHEMBL1961873, “Compounds: GSK PKIS; Assays: Nanosyn kinase panel” (2012).
